Laboratory results reported in PubChem BioAssay AID492963 (The Scripps Research Institute Molecular Screening Center, 2010).
Hit rate of the full screen: of about 1,100 compounds, about 420 (38%) were called active. These entries were drawn from the full list. Values without a mark were called inactive. Rule as the data show it: active = inhibition above about 29%; inactive = the rest.

The molecules below were run against Orexin/Hypocretin receptor type 1 (Homo sapiens) (UniProt O43613) (assay: HCRTR1 blockers, calcium flux retest – fluorescence, CHO/OX1R cells, Fluo-8 calcium, orexin A, confirmation (AID 492963;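 also: 0% = agonist challenge alone and 100% = reference antagonist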)). Conditions: orexin A calcium Fluo-8 fluorescence, at 5 µM, hits give high values.
Chain of Orexin/Hypocretin receptor type 1 (Homo sapiens) (O43613 whole entry, looked up): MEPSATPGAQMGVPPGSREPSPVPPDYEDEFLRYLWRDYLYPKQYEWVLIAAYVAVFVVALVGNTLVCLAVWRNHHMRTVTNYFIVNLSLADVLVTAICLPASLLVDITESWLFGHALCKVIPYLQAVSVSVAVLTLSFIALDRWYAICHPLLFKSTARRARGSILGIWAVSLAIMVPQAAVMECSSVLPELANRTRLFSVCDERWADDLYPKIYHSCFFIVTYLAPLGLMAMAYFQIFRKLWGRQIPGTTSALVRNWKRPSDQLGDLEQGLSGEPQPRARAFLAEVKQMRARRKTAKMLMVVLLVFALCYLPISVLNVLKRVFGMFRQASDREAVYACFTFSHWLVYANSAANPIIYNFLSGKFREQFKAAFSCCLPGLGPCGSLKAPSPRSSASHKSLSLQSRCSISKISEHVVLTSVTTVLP
For N#C/C(=C1\CCCN1)c1nc(-c2ccccc2)cs1, the inhibition was 40% (active).
COc1cc2ccccc2cc1C(=O)Nc1ccc(N2CCOCC2)cc1 was tested, and the inhibition was -1.28%.
C/C(N)=C(/C#N)C(=O)COC(=O)c1cc(-c2ccc(C)cc2)nc2ccccc12 was tested, and the inhibition was -4.02%.
CC(Oc1ccc2ccccc2c1)C(=O)NNC(=S)NC(=O)c1ccco1 (stereo not given) was tested, and the inhibition was 5.25%.
Molecule Cc1cccc(NC(=O)Nc2cccc(Oc3c(F)c(F)c(F)c(F)c3F)c2)c1 has an inhibition of 12.1%.
N#C/C(=C/c1ccc(N2CCCCC2)o1)C(=O)NCCc1c[nH]c2ccccc12 was tested, and the inhibition was 48.7% (active).
CCCN(CC(=O)Nc1ccccc1OC)C(=O)CCC(=O)c1ccc(F)cc1 showed an inhibition of 1.45%.
Cc1cc(-c2ccc(C)c(S(=O)(=O)NC(C)Cc3ccco3)c2)on1 (stereo not given) showed an inhibition of 0.43%.
CCCc1nc2c(c(=O)c3ccccc3n2C)c(=O)n1C1CCCCCC1 was tested, and the inhibition was 9.14%.
CC1CCCN(CC(O)COCc2ccccc2)C1 (stereo not given) gave an inhibition of 5.05%.
In the case of O=C1c2ccccc2S(=O)(=O)N1CC(O)Cn1c2ccccc2c2ccccc21 (stereo not given), the inhibition is reported as 29.4% (active).
For N#Cc1nc(-c2cccc3ccccc23)oc1N, the inhibition was 40.6% (active).
In the case of CN(c1ccccc1)S(=O)(=O)c1cccc(NC(=O)Cc2ccc(Cl)cc2)c1, the inhibition is reported as 26%.
S=c1[nH]nc(-c2cc(-c3ccccc3)n[nH]2)n1/N=C/c1c2ccccc2cc2ccccc12 was tested, and the inhibition was 38.1% (active).
In the case of N/C(=N\OC(=O)Nc1ccc(Cl)c(Cl)c1)c1ncc(C(F)(F)F)cc1Cl, the inhibition is reported as 29% (active).
O=C(CCCN1CCc2[nH]c3ccc(F)cc3c2C1)c1ccc(F)cc1 showed an inhibition of 26.4%.
Work on CCCCCCCC(=O)NC(Nc1ccccc1OC)C(Cl)(Cl)Cl (stereo not given) yielded an inhibition of -23.5%.
With Cc1ccc(S(=O)(=O)N2CCN(c3ncnc4ccccc34)CC2)cc1 the inhibition was 15%.
Cc1cc(C)cc(NC(=O)C2CCCN2S(=O)(=O)c2cccc3cccnc23)c1 (stereo not given) was tested, and the inhibition was 62.9% (active).
In the case of COc1ccc(/C=C/C(=O)c2ccc(NS(=O)(=O)c3ccc(C)cc3)cc2)cc1O, the inhibition is reported as 42.2% (active).
With CCOC(=O)c1c(-c2ccc(C)cc2C)csc1NC(=O)CSc1nnnn1C the inhibition was -17.1%.
Cc1cc(C(=O)NC2CCCc3c2cnn3-c2cccc(C)c2C)c(C)o1 (stereo not given) gave an inhibition of 27.6%.
CC(=O)Nc1cccc(OCC(=O)/C=C2\N(C)c3ccccc3C2(C)C)c1 was tested, and the inhibition was 15.6%.
With CCOC(=O)c1cccc(NC(=O)CN(c2ccc(C)cc2)S(=O)(=O)c2c(C)noc2C)c1 the inhibition was 5.21%.
COC(=O)c1sccc1NC(=O)CSc1ccccc1NS(=O)(=O)c1cc(Cl)ccc1Cl was tested, and the inhibition was 21.5%.
